This is part of a sample that, as a whole, favours compounds with a hit. Of some 79,000 tested, about 15% had one in any assay. Unmarked numbers belong to inactive results. Calls of active or inactive are those of the source. Cut-off read from the data, not from the text of the source: active = growth inhibition above about 70%; inactive = the rest.
How the values were obtained:
[1] = NCI Yeast Anticancer Drug Screen. Data for the rad50 strain (AID 155);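 note: 0% = growth of vehicle-only cultures of the same strain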; details: S. cerevisiae rad50 strain growth inhibition, hits give high values
How it was run: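 DNA repair mutant yeast, compound exposure, growth read-out; inhibition is taken relative to vehicle.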

[2] = NCI Yeast Anticancer Drug Screen. Data for the mec2-1 strain (AID 157); details: S. cerevisiae mec2-1 strain, hits give high values
How it was run: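 Mutant yeast (mec2-1) grown with compound; growth inhibition relative to vehicle control reported.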

[3] = NCI Yeast Anticancer Drug Screen. Data for the sgs1 mgt1 strain (AID 161);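 note: 0% = growth of cultures given vehicle only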; details: S. cerevisiae sgs1 mgt1 strain, hits give high values
How it was run: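 This yeast growth screen uses a strain with defined DNA-repair lesions; compound-treated growth is compared with vehicle-treated growth.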

[4] = NCI Yeast Anticancer Drug Screen. Data for the cln2 rad14 strain (AID 165);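 note: 0% = growth equal to vehicle treated cultures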; details: S. cerevisiae cln2 rad14 strain, hits give high values
How it was run: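 Readout is yeast growth inhibition versus vehicle-treated controls, using a strain with cln2 and rad14 alterations exposed to compound.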

[5] = NCI Yeast Anticancer Drug Screen. Data for the bub3 strain (AID 167); details: S. cerevisiae bub3 mutant strain, hits give high values
How it was run: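 In this screen, a yeast mutant lacking normal mitotic checkpoint function is challenged with compound. Relative growth versus vehicle gives the inhibition value.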

[6] = NCI Yeast Anticancer Drug Screen. Data for the mlh1 rad18 strain (AID 175); details: S. cerevisiae mlh1 rad18 strain growth inhibition, hits give high values
How it was run: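 Genetically defined yeast (DNA repair-deficient) exposed to compounds; growth inhibition determined relative to vehicle.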

[7] = at 5.0 µM (retest, dose inferred, filed as 0.5)
[8] = at 50.0 µM (retest, dose inferred, filed as 5.0)

Structure (SMILES)	growth inhibition [1, 7]	growth inhibition [1, 8]	growth inhibition ([1]; at 50.0 µM)	growth inhibition [2, 7]	growth inhibition [2, 8]	growth inhibition ([2]; at 50.0 µM)	growth inhibition [3, 7]	growth inhibition [3, 8]	growth inhibition ([3]; at 50.0 µM)	growth inhibition [4, 7] [%]	growth inhibition [4, 8]	growth inhibition ([4]; at 50.0 µM)	growth inhibition [5, 7]	growth inhibition [5, 8]	growth inhibition ([5]; at 50.0 µM)	growth inhibition [6, 7]	growth inhibition [6, 8]	growth inhibition ([6]; at 50.0 µM)
CNC(=O)OCc1c(COC(=O)NC)c(-c2ccc(Cl)c(Cl)c2)n2c1Cc1ccccc1C2	-18%	97% (active)	88.7% (active)	-21%	98% (active)	92.2% (active)	-6%	85% (active)	88.8% (active)	8	63%	90.8% (active)	-23%	97% (active)	88.1% (active)	-11%	97% (active)	87% (active)
[O-][n+]1c2ccccc2cc2c1c1ccccc1n2O	-1%	1%	20.1%	0%	0%	5.2%	-7%	-3%	17.7%	4	8%	46.4%	6%	4%	0.45%	-4%	-5%	13.9%
CC(C)Cn1cnc2c(SCc3ccc(Cl)cc3Cl)nc(N)nc21	0%	46%	36.7%	-1%	38%	29.9%	20%	45%	90.8% (active)	-15	44%	41.2%	4%	32%	38.7%	-3%	66%	66.8%
O=C1c2ccccc2C(=O)C2(C(c3ccccc3)c3ccccc3)N=NCC12 (stereo not given)	-5%	15%	4.15%	-1%	-7%	11.9%	0%	18%	7.95%	5	5%	-7.15%	27%	42%	30.1%	13%	21%	12.2%
O=[N+]([O-])c1ccc(N=C(Cl)C(Cl)(c2ccccc2)c2ccccc2)cc1	14%	97% (active)	96.2% (active)	11%	97% (active)	96.7% (active)	-20%	98% (active)	97% (active)	9	97% (active)	94.2% (active)	8%	96% (active)	95.2% (active)	7%	97% (active)	95.5% (active)
Cc1ccc(N2C(=O)CSC2=S)cc1Br	7%	46%	95.1% (active)	3%	11%	93% (active)	4%	49%	94.9% (active)	-1	-11%	31.9%	-2%	24%	77.5% (active)	3%	64%	95.2% (active)
c1ccc([P+](c2ccccc2)(c2ccccc2)C2c3ccccc3-c3ccccc32)cc1	68%	98% (active)	91.2% (active)	55%	98% (active)	92.8% (active)	86% (active)	99% (active)	89.5% (active)	31	97% (active)	88.5% (active)	57%	99% (active)	86.5% (active)	69%	98% (active)	86.2% (active)
COC1/C=C\C=C(/C)C(=O)Nc2cc3nc4cc(Br)ccc4oc-3c(c2=O)CC(C)CC(OC)C(O)C(C)/C=C(\C)C1OC(N)=O (stereo not given)	54%	95% (active)	90.2% (active)	81% (active)	96% (active)	92% (active)	46%	94% (active)	89.9% (active)	50	96% (active)	83.2% (active)	79% (active)	96% (active)	91.8% (active)	81% (active)	95% (active)	89.4% (active)
O=C1c2cc([N+](=O)[O-])cc3cc([N+](=O)[O-])cc(c23)C(=O)N1CCNCCN1C(=O)c2cc([N+](=O)[O-])cc3cc([N+](=O)[O-])cc(c23)C1=O	86% (active)	92% (active)	81.2% (active)	42%	89% (active)	89.2% (active)	64%	94% (active)	42.4%	62	90% (active)	70.3% (active)	61%	92% (active)	92.3% (active)	56%	92% (active)	76.3% (active)
Nc1ccc(S(=O)(=O)Nc2cc(Cl)cc(Cl)c2)cc1	-4%	92% (active)	99.5% (active)	-4%	100% (active)	97.2% (active)	-4%	99% (active)	99.3% (active)	-15	99% (active)	97.3% (active)	3%	99% (active)	99.2% (active)	1%	99% (active)	98.2% (active)
